Data: the supplement of paper PMC10646978
± gives the standard deviation.

Assays:
Conditions in all cases: modulator concentration 10 µM
[1] = system: RAW-Dual (murine macrophage reporter line); experiment: NF-kB reporter (SEAP) activity fold change vs agonist alone; higher = enhanced NF-kB activity
In short: (§1)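 RAW-Dual murine macrophage reporter cells were plated at 50 000 per well in 384-well plates, pin-transferred compound to 10 μM final, and pre-incubated for 1 hour at 37 °C before a PRR agonist was added and the cells incubated overnight. NF-κB activity was read from supernatant SEAP with QUANTI-Blue at 620 nm absorbance, and IRF activity from Lucia luciferase with QUANTI-Luc by luminescence. Each signal was expressed as fold change by dividing by the mean agonist-only control on the same plate. Two replicate plates were averaged, with errors obtained by propagation.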

[2] = system: RAW-Dual (murine macrophage reporter line); experiment: IRF reporter (Lucia luciferase) activity fold change vs agonist alone; higher = enhanced IRF activity
In short: as §1

[3] = system: RAW-Dual (murine macrophage reporter line); experiment: viability score (confluency relative to resting cells, overnight) (fraction); higher = more viable, active = viable (0.7 or more)
In short: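 RAW-Dual macrophages in 384-well plates were incubated overnight with compound, final concentration 10 μM. Confluency images from IncuCyte were processed in IncuCyte software into two masks covering all imaged wells. The viability score is each well's confluency relative to resting cells, and a compound met the cutoff when both masks exceeded 70% of resting cells.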

[4] = agonist: CpG ODN 1826 0.5 ug/mL

Row | Compound | NF-kB reporter [1, 4] | NF-kB reporter ([1]; agonist: LPS 0.1 ug/mL) | NF-kB reporter ([1]; agonist: MPLA […]) | IRF reporter ([2]; agonist: 3'3'-cGAMP 10 ug/mL) | IRF reporter ([2]; agonist: LPS 0.1 ug/mL) | IRF reporter ([2]; agonist: MPLA […]) | viability score [3]
1 | COc1ccc(Nc2nc(N3CCCC(C)C3)nc3[nH]ncc23)cc1 (configuration not stated) | 0.608 ± 0.03 | 0.617 ± 0.051 | 0.768 ± 0.048 | 0.623 ± 0.045 | 0.905 ± 0.21 | 1.32 ± 0.46 | 0.264 (inactive)
2 | O=[N+]([O-])c1ccc2nc(Cl)sc2c1 | 1.71 ± 0.13 | 0.49 ± 0.039 | 0.338 ± 0.032 | 0.159 ± 0.02 | 0.223 ± 0.083 | 0.0921 ± 0.025 | 0.638 (inactive)
3 | NC(=O)c1ncn([C@@H]2O[C@H](CO)[C@@H](O)[C@H]2O)c1O | 0.723 ± 0.23 | 1.08 ± 0.069 | 0.898 ± 0.05 | 1.02 ± 0.085 | 1.04 ± 0.086 | 1.16 ± 0.094 | 0.998 (active)
4 | Cc1ccc(O)c(C2=NOC(O)(C(F)(F)F)C2)c1 (configuration not stated) | 1.05 ± 0.065 | 0.955 ± 0.074 | 0.919 ± 0.054 | 0.975 ± 0.037 | 1.43 ± 0.24 | 1.04 ± 0.093 | 0.339 (inactive)
5 | CCNc1nc(S)nc(NC(C)C)n1 | 1.13 ± 0.085 | 1.03 ± 0.051 | 1.02 ± 0.024 | 0.731 ± 0.041 | 0.98 ± 0.13 | 0.927 ± 0.11 | 0.991 (active)
6 | CCc1nc2ccccc2[nH]1 | 1.04 ± 0.18 | 0.954 ± 0.076 | 1.06 ± 0.1 | 0.998 ± 0.028 | 1.23 ± 0.12 | 1.44 ± 0.21 | 1.01 (active)
7 | Cc1ccc(CCC(=O)N2CC(N3C(=O)C4CC=CCC4C3=O)C2)cc1F (configuration not stated) | 0.728 ± 0.26 | 1.1 ± 0.1 | 1 ± 0.044 | 0.741 ± 0.037 | 1.05 ± 0.12 | 0.87 ± 0.092 | 1 (active)
8 | c1ccc(-n2nnnc2SCc2ccc3c(c2)OCO3)cc1 | 1.1 ± 0.096 | 1.22 ± 0.14 | 1.46 ± 0.096 | 0.785 ± 0.029 | 0.988 ± 0.11 | 1.13 ± 0.25 | 0.998 (active)
9 | COc1ccc(CN(CCN(C)C)c2ccccn2)cc1.O=C(O)/C=C\C(=O)O | 0.568 ± 0.15 | 1 ± 0.053 | 1.01 ± 0.094 | 0.834 ± 0.073 | 0.773 ± 0.13 | 0.78 ± 0.087 | 0.946 (active)
10 | O=C(c1ccc(C(F)(F)F)nc1)N1CC(n2cc(C3CC3)nn2)C1 | 0.889 ± 0.073 | 0.931 ± 0.095 | 1.13 ± 0.082 | 1.01 ± 0.071 | 1.06 ± 0.15 | 1.08 ± 0.29 | 0.942 (active)
11 | Cc1cc(C)n(CC2CCN(Cc3ccc(Br)cc3)CC2)n1 | 0.933 ± 0.049 | 0.745 ± 0.063 | 0.74 ± 0.049 | 0.913 ± 0.05 | 1.19 ± 0.21 | 1.27 ± 0.39 | 0.626 (inactive)
12 | O=C(O)c1cc([N+](=O)[O-])c(Nc2cccc3ccccc23)c([N+](=O)[O-])c1 | 0.879 ± 0.05 | 1.05 ± 0.068 | 0.888 ± 0.074 | 0.965 ± 0.057 | 1.31 ± 0.12 | 1.13 ± 0.22 | 1.01 (active)
13 | COC(=O)c1cc(OC)c(=O)c2c(OC)c(OC)ccc2c1 | 1.08 ± 0.33 | 0.981 ± 0.059 | 0.931 ± 0.1 | 0.743 ± 0.03 | 1.02 ± 0.22 | 0.884 ± 0.088 | 0.984 (active)
14 | COC1CCN(c2ccc(C(=O)N3CC(n4cc(COc5ccccc5)nn4)C3)cc2)C1 (configuration not stated) | 1.17 ± 0.099 | 1.13 ± 0.1 | 0.959 ± 0.053 | 0.758 ± 0.043 | 1.12 ± 0.076 | 1.08 ± 0.24 | 0.922 (active)
15 | Cc1cc(Cl)ccc1OCC(O)CN1CC(C)OC(C)C1.Cl (configuration not stated) | 0.764 ± 0.068 | 0.939 ± 0.1 | 0.934 ± 0.081 | 0.937 ± 0.043 | 1.05 ± 0.068 | 1.01 ± 0.087 | 0.977 (active)
16 | CC1=C(C(=O)OCC(F)(F)C(F)(F)F)C(c2ccccc2)NC(=O)N1 (configuration not stated) | 0.847 ± 0.052 | 0.975 ± 0.077 | 0.863 ± 0.053 | 1.31 ± 0.05 | 1.34 ± 0.089 | 1.23 ± 0.23 | 0.934 (active)
17 | CC(=O)N1CC(C(=O)Nc2ccc(Br)c(C)c2)C1 | 1.05 ± 0.071 | 0.996 ± 0.082 | 0.973 ± 0.053 | 0.988 ± 0.035 | 1.03 ± 0.048 | 0.909 ± 0.089 | 0.997 (active)
18 | O=C1CN(C(=O)c2cc3ccccc3o2)c2ccccc2N1 | 1.1 ± 0.35 | 1.01 ± 0.052 | 1.21 ± 0.1 | 0.992 ± 0.035 | 1.03 ± 0.14 | 1.1 ± 0.14 | 0.998 (active)
19 | O=C(O)CCC(=O)c1ccc(-c2ccccc2)cc1 | 0.806 ± 0.11 | 0.842 ± 0.1 | 0.87 ± 0.07 | 0.931 ± 0.049 | 0.984 ± 0.087 | 0.999 ± 0.078 | 0.986 (active)
20 | CNCCc1ccccn1.Cl.Cl | 1.19 ± 0.36 | 0.956 ± 0.18 | 0.964 ± 0.08 | 0.946 ± 0.05 | 1.01 ± 0.31 | 1 ± 0.13 | 0.997 (active)
21 | COc1ccc(OS(=O)(=O)c2ccc3cc(OC)ccc3c2)cc1 | 0.982 ± 0.088 | 1.14 ± 0.089 | 1.06 ± 0.068 | 1 ± 0.035 | 1.43 ± 0.1 | 1.03 ± 0.15 | 1 (active)
22 | Cc1cccc(N(CC(=O)Nc2ccc3c(c2)OCO3)S(C)(=O)=O)c1 | 0.716 ± 0.06 | 0.934 ± 0.068 | 1 ± 0.098 | 0.784 ± 0.04 | 1.19 ± 0.071 | 1.22 ± 0.13 | 1.02 (active)
23 | O=C(O)c1ccccc1O | 1.03 ± 0.23 | 1.04 ± 0.18 | 0.923 ± 0.052 | 0.925 ± 0.03 | 1.34 ± 0.12 | 1.23 ± 0.094 | 0.995 (active)
24 | COc1cc2c(cc1OC)C1C(=O)c3ccc4c(c3OC1CO2)CCC(C)(C)O4 (configuration not stated) | 0.91 ± 0.073 | 1.02 ± 0.075 | 1.67 ± 0.16 | 0.824 ± 0.026 | 1.52 ± 0.24 | 1.75 ± 0.36 | 1.02 (active)
25 | COc1ccc(CCNC(=O)NCc2nn(C3CCCC3)c3c2CCCC3)cc1 | 0.854 ± 0.037 | 1.04 ± 0.12 | 1.12 ± 0.08 | 0.726 ± 0.057 | 1.13 ± 0.18 | 1.15 ± 0.27 | 0.983 (active)
26 | Cc1n[nH]c(C)c1S(=O)(=O)N1CCCN(C(=O)Cc2ccccc2Cl)CC1 | 1.03 ± 0.051 | 1.14 ± 0.11 | 1 ± 0.18 | 1.05 ± 0.053 | 1.21 ± 0.074 | 1.26 ± 0.11 | 0.979 (active)
